Calls of active or inactive are those of the source. The calls were made as follows: active = hit-call score of the fitted dose curve at least 0.9, where 1 is the maximum; inactive = score below 0.9.
What was measured:
[1] = read-out: Transforming growth factor beta 1 (TGFb1), TGFB1 (gene 7040); experiment: BSK_KF3CT_TGFb1: BioMAP Diversity Plus: KF3CT Assay for Transforming growth factor beta 1 (TGFb1) Biomarker Activity (AID 2283072); conditions: primary human keratinocytes with fibroblasts; actives raise or lower the signal
In short: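 Primary human skin cells (keratinocytes, foreskin fibroblasts) were co-cultured, exposed to test chemical and sampled at 24 h. TGF-b1 levels were measured by ELISA and fitted bidirectionally relative to DMSO.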

[2] = read-out: C-C motif chemokine 2 (Homo sapiens) (UniProt P13500); experiment: BSK_KF3CT_MCP1: BioMAP Diversity Plus: KF3CT Assay for Monocyte Chemoattractant Protein 1 (MCP1/CCL2) Biomarker Activity (AID 2283073); conditions: primary human keratinocytes with fibroblasts; actives raise or lower the signal
In short: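 Human keratinocyte–foreskin fibroblast co-culture; MCP-1 measured by ELISA 24 h after dosing. Bidirectional fit vs DMSO; cytotoxicity tracked by SRB total protein in parallel cultures.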

[3] = read-out: Matrix Metallopeptidase 9 (MMP9), MMP9 (gene 4318); experiment: BSK_KF3CT_MMP9: BioMAP Diversity Plus: KF3CT Assay for Matrix Metallopeptidase 9 (MMP9) Biomarker Activity (AID 2283074); conditions: primary human keratinocytes with fibroblasts; actives raise or lower the signal;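 as to AC50: MMP9 protein level quantified by ELISA in the co-culture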
In short: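 Human keratinocyte/foreskin fibroblast co-culture; compound added; 24 h; MMP-9 by ELISA; bidirectional fit vs DMSO baseline.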

[4] = read-out: urokinase plasminogen activator (uPA), PLAU (gene 5328); experiment: BSK_KF3CT_uPA: BioMAP Diversity Plus: KF3CT Assay for urokinase plasminogen activator (uPA) Biomarker Activity (AID 2283075); conditions: primary human keratinocytes with fibroblasts; actives raise or lower the signal
In short: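 ELISA readout of uPA, analyzed for signal gain or loss relative to DMSO, from a human primary keratinocyte–foreskin fibroblast co-culture measured 24 h after chemical treatment.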

[5] = read-out: CD40, CD40 (gene 958); experiment: BSK_LPS_CD40: BioMAP Diversity Plus: LPS Assay for CD40 Biomarker Activity (AID 2283076); conditions: primary human HUVEC with PBMC; actives raise or lower the signal
In short: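 HUVEC plus PBMC co-culture stimulated with LPS; CD40 quantified by ELISA 24 h after compound dosing. Fitting was bidirectional relative to DMSO. SRB staining of parallel cultures flagged overt cytotoxicity.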

[6] = read-out: E-selectin (Homo sapiens) (UniProt P16581); experiment: BSK_LPS_Eselectin: BioMAP Diversity Plus: LPS Assay for Eselectin Biomarker Activity (AID 2283077); conditions: primary human HUVEC with PBMC; actives raise or lower the signal
In short: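 Human umbilical vein endothelial cells co-cultured with PBMC under LPS stimulation; cell-surface E-selectin measured by ELISA 24 h after dosing. Change in either direction versus DMSO, with SRB total-protein staining in parallel cultures for cytotoxicity.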

[7] = read-out: Interleukin-8 (IL8), CXCL8 (gene 3576); experiment: BSK_LPS_IL8: BioMAP Diversity Plus: LPS Assay for Interleukin-8 (IL8) Biomarker Activity (AID 2283078); conditions: primary human HUVEC with PBMC; actives raise or lower the signal
In short: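 Human umbilical vein endothelial cells co-cultured with PBMC, LPS-stimulated, exposed to compound for 24 h. IL-8 quantified by ELISA; fitted in both directions against DMSO, with SRB total-protein staining of parallel cultures for cytotoxicity.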

[8] = BSK_LPS_SRB: Viability Assessment in the BioMAP Diversity Plus: LPS Assay (AID 2283079); conditions: primary human HUVEC with PBMC;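 also: total protein by sulforhodamine B absorbance as a cytotoxicity measure; measured one day after compound addition; fitted in both directions against DMSO so loss or gain of signal counts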
In short: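 Co-culture of human umbilical vein endothelial cells and PBMC, read 24 h after dosing. Total protein by 0.1% SRB staining after 10% TCA fixation, absorbance at 560 nm; bidirectional fit against DMSO.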

[9] = read-out: Interleukin-1 alpha (IL1a), IL1A (gene 3552); experiment: BSK_LPS_IL1a: BioMAP Diversity Plus: LPS Assay for Interleukin-1 alpha (IL1a) Biomarker Activity (AID 2283080); conditions: primary human HUVEC with PBMC; actives raise or lower the signal
In short: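 Human umbilical vein endothelial cells co-cultured with PBMC and stimulated with LPS; IL-1a measured by ELISA 24 h after dosing. Bidirectional fitting against DMSO; cytotoxicity checked by SRB staining in parallel cultures.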

[10] = read-out: Monocyte Chemoattractant Protein-1 (MCP1), CCL2 (gene 6347); experiment: BSK_LPS_MCP1: BioMAP Diversity Plus: LPS Assay for Monocyte Chemoattractant Protein-1 (MCP1) Biomarker Activity (AID 2283081); conditions: primary human HUVEC with PBMC; actives raise or lower the signal
In short: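 Human umbilical vein endothelial cells co-cultured with PBMC, LPS-stimulated; secreted MCP-1 measured by ELISA 24 h after compound addition. Bidirectional curve fitting against DMSO baseline; SRB total-protein staining in parallel cultures for cytotoxicity.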

[11] = BSK_LPS_PGE2: BioMAP Diversity Plus: LPS Assay for Prostaglandin E2 (PGE2) Biomarker Activity (AID 2283082); conditions: primary human HUVEC with PBMC; actives raise or lower the signal;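 as to AC50: secreted prostaglandin E2 measured by ELISA in LPS-stimulated co-culture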
In short: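 LPS-activated HUVEC/PBMC co-culture; cmpd dosed, 24 h; PGE2 by ELISA; bidirectional fit vs DMSO; SRB (0.1%, TCA-fixed, 560 nm) in parallel plates for overt cytotox.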

[12] = read-out: Macrophage colony-stimulating factor (MCSF), CSF1 (gene 1435); experiment: BSK_LPS_MCSF: BioMAP Diversity Plus: LPS Assay for Macrophage colony-stimulating factor (MCSF) Biomarker Activity (AID 2283083); conditions: primary human HUVEC with PBMC; actives raise or lower the signal
In short: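 HUVEC–PBMC co-culture, M-CSF measured by ELISA 24 h after chemical dosing. Fitted in both directions relative to DMSO as negative control; overt cytotoxicity assessed by SRB total-protein staining in parallel cultures.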

[13] = read-out: Tissue Factor, F3 (gene 2152); experiment: BSK_LPS_TissueFactor: BioMAP Diversity Plus: LPS Assay for Tissue Factor Biomarker Activity (AID 2283084); conditions: primary human HUVEC with PBMC; actives raise or lower the signal
In short: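 Human umbilical vein endothelial cells co-cultured with PBMC were dosed with compound. Cell-surface CD142 was measured by ELISA 24 h later. Activity was fitted bidirectionally against DMSO, with SRB total-protein staining in parallel cultures for cytotoxicity.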

[14] = read-out: Tumor necrosis factor (Homo sapiens) (UniProt P01375); experiment: BSK_LPS_TNFa: BioMAP Diversity Plus: LPS Assay for Tumour Necrosis Factor alpha (TNFa) Biomarker Activity (AID 2283085); conditions: primary human HUVEC with PBMC; actives raise or lower the signal
In short: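 Read-out is ELISA of TNFa in primary human endothelial cell–PBMC co-cultures at 24 h after compound. Activity in either direction was fitted against DMSO.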

[15] = read-out: CD38, CD38 (gene 952); experiment: BSK_SAg_CD38: BioMAP Diversity Plus: SAg Assay for CD38 Biomarker Activity (AID 2283087); conditions: primary human HUVEC with PBMC; actives raise or lower the signal
In short: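 Human HUVEC plus PBMC co-culture stimulated with superantigen; CD38 measured by ELISA 24 h after chemical dosing. Fluorescence read-out, bidirectional fit against DMSO; cytotoxicity tracked in parallel by SRB and Alamar Blue.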

[16] = read-out: CD40, CD40 (gene 958); experiment: BSK_SAg_CD40: BioMAP Diversity Plus: SAg Assay for CD40 Biomarker Activity (AID 2283088); conditions: primary human HUVEC with PBMC; actives raise or lower the signal
In short: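 HUVEC plus PBMC co-culture, superantigen-activated, with CD40 read by ELISA 24 h after dosing. Curves fitted in both directions against DMSO. Overt cytotoxicity checked by parallel SRB total-protein staining.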

[17] = read-out: CD69, CD69 (gene 969); experiment: BSK_SAg_CD69: BioMAP Diversity Plus: SAg Assay for CD69 Biomarker Activity (AID 2283089); conditions: primary human HUVEC with PBMC; actives raise or lower the signal
In short: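 HUVEC co-cultured with PBMC were dosed with chemical, and CD69 was measured by ELISA with fluorescence read-out 24 h later. Bidirectional curve fitting used DMSO as negative control and activity baseline.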

[18] = read-out: Monocyte Chemoattractant Protein-1 (MCP1), CCL2 (gene 6347); experiment: BSK_SAg_MCP1: BioMAP Diversity Plus: SAg Assay for Monocyte Chemoattractant Protein-1 (MCP1) Biomarker Activity (AID 2283090); conditions: primary human HUVEC with PBMC; actives raise or lower the signal
In short: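 MCP-1 levels in the endothelial–PBMC SAg co-culture were quantified by ELISA at 24 h post-dosing; both increases and decreases versus DMSO scored. Cytotoxicity monitored by SRB total protein in parallel cultures.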

[19] = read-out: E-selectin (Homo sapiens) (UniProt P16581); experiment: BSK_SAg_Eselectin: BioMAP Diversity Plus: SAg Assay for Eselectin Biomarker Activity (AID 2283091); conditions: primary human HUVEC with PBMC; actives raise or lower the signal
In short: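 Human umbilical vein endothelial cells co-cultured with peripheral blood mononuclear cells, SAg system. E-selectin is measured by ELISA 24 h after dosing and fitted bidirectionally against DMSO. Cytotoxicity is checked by SRB staining of parallel cultures.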

[20] = read-out: Vascular cell adhesion molecule 1 (VCAM1), VCAM1 (gene 7412); experiment: BSK_LPS_VCAM1: BioMAP Diversity Plus: LPS Assay for Vascular cell adhesion molecule 1 (VCAM1) Biomarker Activity (AID 2283086); conditions: primary human HUVEC with PBMC; actives raise or lower the signal
In short: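 HUVEC + PBMC co-culture, LPS system; compound 24 h; VCAM-1 by ELISA; bidirectional fit vs DMSO control; parallel SRB (0.1%, TCA-fixed, 560 nm) for cytotoxicity.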

Measured: AC50

Chain of E-selectin (Homo sapiens) (P16581 whole entry, looked up): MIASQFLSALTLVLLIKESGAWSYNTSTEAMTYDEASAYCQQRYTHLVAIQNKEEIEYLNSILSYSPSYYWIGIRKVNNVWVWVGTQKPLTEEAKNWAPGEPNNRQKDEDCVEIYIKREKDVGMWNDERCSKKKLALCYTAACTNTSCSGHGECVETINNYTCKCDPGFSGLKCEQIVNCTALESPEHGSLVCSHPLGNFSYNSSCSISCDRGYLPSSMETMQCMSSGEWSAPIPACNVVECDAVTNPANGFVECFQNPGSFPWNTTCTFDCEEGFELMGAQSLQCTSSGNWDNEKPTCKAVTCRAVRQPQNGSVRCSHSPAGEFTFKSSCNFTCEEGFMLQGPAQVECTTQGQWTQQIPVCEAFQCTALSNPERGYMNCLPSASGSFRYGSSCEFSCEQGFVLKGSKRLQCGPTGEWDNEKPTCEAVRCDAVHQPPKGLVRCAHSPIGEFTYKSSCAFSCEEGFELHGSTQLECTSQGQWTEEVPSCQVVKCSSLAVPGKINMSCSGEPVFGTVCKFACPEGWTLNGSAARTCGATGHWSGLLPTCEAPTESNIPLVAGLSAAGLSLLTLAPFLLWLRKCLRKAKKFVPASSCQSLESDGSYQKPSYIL
Chain of Tumor necrosis factor (Homo sapiens) (P01375 whole entry, looked up): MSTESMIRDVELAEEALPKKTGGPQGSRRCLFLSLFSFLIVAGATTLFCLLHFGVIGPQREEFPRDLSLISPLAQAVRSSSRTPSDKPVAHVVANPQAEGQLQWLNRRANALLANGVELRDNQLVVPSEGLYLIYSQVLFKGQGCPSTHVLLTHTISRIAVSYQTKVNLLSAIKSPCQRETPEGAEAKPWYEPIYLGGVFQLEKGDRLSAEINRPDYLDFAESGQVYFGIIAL

CC(C)(C)c1ccccc1
not listed: [20]
inactive: all other assays above

CCCCCCCCCCCCCCCCO
not listed: [20]
inactive: all other assays above

O=C(NS(=O)(=O)/C=C/c1cccs1)c1ccc(F)cc1Br
active: [5] 0.451 µM | [16] 3.97 µM
not listed: [11]
inactive: all other assays above

O=C1O[C@H]([C@H](O)CO)C(O)=C1O
not listed: [20]
inactive: all other assays above

CCCCOC(=O)CCCCC(=O)OCCCC
not listed: [20]
inactive: all other assays above

O=C1c2c(O)cccc2Cc2cccc(O)c21
active: [1] 24.6 µM | [2] 20 µM | [3] 10.2 µM | [4] 27.8 µM
not listed: [11]
inactive: all other assays above

CC1(C)C(=O)NC(=O)N1CO
active: [11] 0.749 µM
not listed: [20]
inactive: all other assays above

From PubChem BioAssay (EPA / NIEHS)
